# FMDV antiviral = High Throughput Screening for Foot and Mouth Disease Virus Antivirals. Potency, µM (top dose mostly 57.9 µM), most hits filed as inhibitors. hit rate 1.2% among 410,000. FMDV antiviral cell-based qHTS. AID 1159524, 2015; calls by dose curve; tested in HEK293T cells; also: read-out not given here; nearly all actives have a fitted effect of over 45% in size
# MARV entry inh = qHTS for inhibitors of binding or entry into cells for Marburg Virus; Marburg virus pseudotyped entry inhibition, cell reporter; Potency, µM (top dose mostly 37.8 µM), usual class: inhibitors; hit rate 1.8% among 300,000; AID 540276, 2011; calls by dose curve; tested in HEK293 cells
# LASV entry inh = qHTS for Inhibitors of binding or entry into cells for Lassa Virus; Lassa virus pseudotype entry inhibition, cell reporter; AID 540256, 2011; hit rate 1.2% among 300,000; Potency, µM (doses to about 37.9 µM), most hits filed as inhibitors; calls by dose curve; tested in HEK293 cells; also: nearly all actives have a fitted effect of over 50% in size
# HCV inh = qHTS Assay for Inhibitors of Hepatitis C Virus (HCV); AID 651820, 2012; Huh7.5.1 HCVcc-Cre infection, luciferase reporter, 44 h; hit rate 3.4% among 340,000; Potency, µM (series often up to 41.8 µM), usual class: inhibitors
#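 Luciferase read-out (15 sec integration) after a 15 min room-temperature substrate step quantifies HCVcc-Cre infection. Cells, 1,000 per well, had compound added 4 h post-plating, then virus at ~0.5 moi, and were cultured 44 h.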
# Sm TGR block = qHTS Assay for the Inhibitors of Schistosoma Mansoni Peroxiredoxins | hit rate 3% among 360,000 | Potency, µM (doses to about 114 µM), actives largely listed as inhibitors | purified TGR, DTNB reduction, TNB absorbance 405 nm; also: nearly all actives have a fitted effect of over 60% in size
#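 Kinetic colorimetric format: TGR-catalysed, NADPH-driven DTNB reduction monitored via TNB absorbance. Enzyme dispensed at 20 nM; compound exposure 15 min at room temperature before reaction start.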
# RE007 growth inh = qHTS Assay for Inhibitors of the HIV-1 protein Vpr; S. pombe RE007 Vpr strain, BacTiter-Glo ATP luminescence, 24 h; Potency, µM (doses to about 92.2 µM), actives largely listed as inhibitors; hit rate 0.21% among 360,000; AID 651644, 2012; active = well fitted falling curve with a large enough effect; inconclusive = small, poorly fitted or top-dose-only effect; inactive = no such curve, though single readings can be large or run the other way; also: nearly all actives have a fitted effect of over 50% in size
#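 Fission yeast RE007 carrying one integrated HIV-1 vpr copy, seeded at OD 0.01 in PMG+AL medium with 23 nL pinned compound. Grown 24 h at 30 degrees; viability read by BacTiter-Glo luminescence after 5 min.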
# Hits are given with their value; 0 = inactive; ? = inconclusive; - = no result given. The list is not random: actives were taken first. Their share in the collection is about 7.2%. Unless noted, calls follow the shape of the dose curve; as a rule, active = well fitted curve in the direction sought with a large enough effect; inconclusive = small, poorly fitted or top-dose-only effect, or another doubt; inactive = no such curve, though single readings can be large; an effect the other way counts as inactive or inconclusive.
SMILES,FMDV antiviral,MARV entry inh,LASV entry inh,HCV inh,Sm TGR block,RE007 growth inh
COc1ccc(-c2cc(C)nc3c(-c4ccccc4)cnn23)cc1,?,0,?,11.2µM,0,0
Cc1cc2c(cc1S(=O)(=O)N1CCC(C(N)=O)CC1)OCC(=O)N2,0,-,0,-,0,-
N#CC1=C(SCC(=O)Nc2ccc(C(=O)O)cc2)NC(=O)CC1c1ccco1 (configuration not stated),0,-,-,0,35µM,0
COc1cc(=O)n2c(c1C(=O)N(C)Cc1nonc1C)CCN(Cc1ccc(C)cc1C)CC2,0,-,-,-,-,-
COc1cccc(CNC(=O)c2sc3nc[nH]c(=O)c3c2C)c1,0,-,0,-,0,-
COc1ccc2c(c1)Cc1sc(NC(C)=O)nc1-2,0,?,0,0,56µM,0
O=C(Nc1cccc(-c2cccc(Cl)c2)c1)C1CCN(Cc2ccc(CO)o2)CC1,0,0,0,10µM,0,0
O=C(O)Cc1sc(N/N=C\c2ccccc2)nc1-c1ccccc1,0,0,0,0,2.24µM,0
COc1ccc(Cn2cc(C(=O)c3ccc(Cl)cc3)c(=O)c3cc4c(cc32)OCO4)cc1,0,?,?,-,0,-
O=C(NCCC1=CCCCC1)c1ccc2c(c1)N(Cc1cccc(Cl)c1)C(=O)c1ccccc1S2(=O)=O,0,-,?,-,0,-
CCS(=O)(=O)c1c([N+](=O)[O-])ncn1C,?,0,0,?,0.63µM,0
COc1nc(N2CCCCCC2)nc(N2CCCCCC2)n1,?,0,0,10µM,0,?
O=C(Nc1ccc(Cl)cc1)[C@@H]1[C@@H]2C(=O)N(c3ccc(Cl)cc3)C(=O)[C@@H]2[C@H]2C=CC=NN21,0,0,0,?,50µM,0
CSc1nnc(CNC(=O)c2c(-c3ccccc3)noc2C)n1-c1ccc(F)cc1,0,-,-,-,-,-
COc1ccc(CNC(=O)CCc2c(C)nc3nc(CNC(=O)OC(C)(C)C)nn3c2C)cc1,0,0,0,-,0,-
COc1ccc(C(=O)NC2CCCCCC2)cc1S(=O)(=O)N1CCCc2ccccc21,0,?,7.08µM,?,0,0
CN(C)c1ccc(/C=N/n2c(C3CCCCC3)n[nH]c2=S)cc1,0,2.2µM,?,0,0,0
CC1=CC=CN2C[C@H](O)CN=C12,-,0,-,-,-,-
CS(=O)(=O)N1CCC2(CCCN(C(=O)Nc3ccccc3)C2)CC1,0,-,-,-,-,-
COc1cc(CNc2nc(C)c(-c3ccn(C4Cc5ccccc5C4)n3)s2)cc2c1OCO2,0,-,-,-,-,-
O=C(O)CCc1ccc(-c2ccccc2)n1-c1ccc(C(=O)O)cc1,0,0,0,0,18µM,0
NC(=O)CSCc1cccc(Br)c1,0,0,0,0,0,0
Cc1cc(-c2nc(C)c(-c3nnc(SCC(=O)Nc4cc(Cl)cc(Cl)c4)n3C)s2)no1,?,?,0,0,0,0
Cc1nc(S/C(=C\c2ccc(-c3ccc(C(=O)O)c(Cl)c3)o2)C(=O)O)n[nH]1,0,-,-,0,35µM,0
O=C(Nc1ccc(Cl)cc1)C1CCC(CNS(=O)(=O)c2ccc(Br)s2)CC1 (configuration not stated),0,0,0,-,0,-
SMILES,FMDV antiviral,MARV entry inh,LASV entry inh,HCV inh,Sm TGR block,RE007 growth inh
CCc1ccc(NC(=O)Cn2c(=O)n(Cc3ccc(C)cc3)c(=O)c3cccnc32)cc1,0,0,-,-,0,-
COc1ccc(CNC(=O)/C=C/C(=O)O)cc1OC,0,0,0,0,?,0
CN(C)/C=N/c1ncc(C(=O)c2ccccc2)s1,0,0,?,0,0,0
COc1ccc(C(=O)N2CCc3ccc(NC(=O)c4ccccn4)cc3C2)cc1F,?,-,-,11µM,0,0
COc1ccc(-c2ccc(CCC(=O)O)n2CC(=O)Nc2cccc(OC)c2)cc1,0,0,?,0,?,0
CCc1cccc(NC(=O)c2cccc3c2C(=O)N(CC2CCCO2)C3)c1 (configuration not stated),0,-,-,11µM,0,0
COc1ccc(C2CC(=O)c3cc(-c4nc(-c5ccc(C)cc5)cs4)c(=O)[nH]c3C2)cc1 (configuration not stated),0,0,0,-,0,-
COc1ccccc1NC(=O)Nc1ccc(NC(=O)c2ccccc2O)cc1,0,-,-,13µM,0,0
Cc1ccc(-c2ccc(CCC(=O)O)n2NC(N)=S)cc1,0,?,?,0,0,0

# Screening results deposited in PubChem by National Center for Advancing Translational Sciences (NCATS).
